# Measured values taken from PubChem BioAssay (Tox21).
# Records with an inconclusive call do not appear. Calls of active or inactive are those of the source. Calls follow the shape of the dose curve; as a rule, active = well fitted cell-killing curve with a large enough effect in the repeat runs (not every such curve was filed as active); inconclusive = weak or mixed curves, or effect the other way; inactive = no such curve, though single readings can be large or run the other way.
# Assay: qHTS assay to identify small molecule antagonists of the estrogen related receptor signaling pathway with the pleiotropic PPARgamma coactivator (PGC) from Tox21 10K library - cell viability counter screen (AID 1224840); also: nearly all actives have a fitted effect of over 40% in size
# Conditions: PGC/ERR reporter cells viability, CellTiter-Fluor, 17.5 h; series mostly up to 92.4 µM; viability change, negative = cytotoxic: at the top concentration
# From the text: National Center for Advancing Translational Sciences [NCATS]
# NIH Chemical Genomics Center [NCGC]
# U.S. Environmental Protection Agency [EPA]
# National Institutes of Environmental Health Sciences [NIEHS]
# National Toxicology Program [NTP]
# U.S. Food and Drug Administration [FDA]
# Estrogen related receptors (ERRs), the first orphan nuclear receptors discovered, play an important role in the control of cellular energy metabolism. ERRs are required for high-energy production in response to the environmental challenges. The pleiotropic PPARgamma coactivator (PGC) is a major partner of ERR and a key regulator in energy homeostasis. Together they have been implicated in the etiology of metabolic disorders such as Type 2 diabetes and metabolic syndrome. ERR-alpha was also identified as an adverse marker for breast cancer progression; ERR-alpha-positive tumors have a poor prognosis. To screen and to identify environmental compounds that perturb the ERR and PGC/ERR signaling pathways could provide valuable information for potential therapeutic or preventive measures in the treatment of metabolic disease. To differentiate true PGC/ERR antagonists or agonist from cytotoxic substances, the assay is multiplexed with cell viability assay.
# Tox21 Assay Protocol Summary:
# The PGC/ERR cells were dispensed at 2,000 cells/5 ul/well in 1536-well white plates using a Multidrop dispenser. After the assay plates were incubated at a 37 C/5% CO2 incubator for 6 hours, 23 nL of compounds dissolved in DMSO, positive and negative controls or DMSO only was transferred to the assay plate by a pin tool. The plates were incubated at 37 C for 17.5 hours. 1 ul/well of CellTiter-Fluor reagent was added into the assay plates using a Flying Reagent Dispenser. After 30-minute incubation at 37 C/5% CO2, the fluorescence intensity in the plates was measured using a ViewLux plate reader.
# % is scaled to controls: 0 for no effect and ±100 for the full control effect.
row,SMILES,"viability change, negative = cytotoxic"
1,O=C(NS(=O)(=O)/C=C/c1cccs1)c1ccc(F)cc1Br,0.34% (inactive)
2,C=C(C)C(=O)OCCOc1ccccc1,1.63% (inactive)
3,N#Cc1c(F)cccc1F,1.8% (inactive)
4,O=C(Cl)c1ccc([N+](=O)[O-])cc1,9.97% (inactive)
5,CC1=CCC(C(C)C)C=C1 (stereo not given),0.0573% (inactive)
6,CCC(C)N(C)C(=O)c1cc2ccccc2c(-c2ccccc2Cl)n1 (stereo not given),-22.9% [at 42.5 µM] (inactive)
7,NCc1ccccc1,4.91% (inactive)
8,O=C(O)c1cccc(N(Cc2cccnc2)c2ccc(OC(F)F)c(OC(F)F)c2)c1,-16.5% (inactive)
9,N#Cc1cc2ccccc2c2ccccc12,1.52% (inactive)
10,Cc1occc1S,-2.2% (inactive)
11,CC(C)(C)c1cc(CCC(=O)OCC(COC(=O)CCc2cc(C(C)(C)C)c(O)c(C(C)(C)C)c2)(COC(=O)CCc2cc(C(C)(C)C)c(O)c(C(C)(C)C)c2)COC(=O)CCc2cc(C(C)(C)C)c(O)c(C(C)(C)C)c2)cc(C(C)(C)C)c1O,1.4% [at 42.5 µM] (inactive)
12,Nc1ccc(C(=O)Nc2ccccc2N)cc1,1.11% [at 42.5 µM] (inactive)
13,O=CNc1ccccc1,2.46% (inactive)
14,CCCCOc1cc(C(=O)OCCN(CC)CC)ccc1N,0.612% [at 42.5 µM] (inactive)
15,CCOC(=S)SSC(=S)OCC,1.43% (inactive)
16,C[C@@H](C1=C(CCN(C)C)Cc2ccccc21)c1ccccn1,-0.116% [at 42.5 µM] (inactive)
17,CCCCOc1ccc(CC(=O)NO)cc1,-20.2% [at 42.5 µM] (inactive)
18,COc1ccc([C@@H]2Sc3ccccc3N(CCN(C)C)C(=O)[C@@H]2OC(C)=O)cc1,-9.69% [at 42.5 µM] (inactive)
19,FC(F)(F)C(F)(F)C(F)(F)C(F)(F)C(F)(F)C(F)(F)CCI,4.08% [at 42.5 µM] (inactive)
20,CCCCCCCCCCCCCCCC(=O)OC/C=C(C)/C=C/C=C(C)/C=C/C1=C(C)CCCC1(C)C,-3.45% (inactive)

row,SMILES,"viability change, negative = cytotoxic"
1,CN1CCC[C@@H]1c1cccnc1,0% [at 42.5 µM] (inactive)
2,C[Si](C)O[Si](C)(C)O[Si](C)(C)O[Si](C)C,2.39% (inactive)
3,CCCCCC(CO)CCC (stereo not given),8.69% (inactive)
4,CC1(C)[C@H]2CC[C@]1(C)[C@H](O)C2,9.03% (inactive)
5,O=C(O)C1CCC(C(=O)O)CC1 (stereo not given),0.746% (inactive)
6,CCN(CCO)CCCC(C)Nc1ccnc2cc(Cl)ccc12 (stereo not given),1.55% [at 8.39 µM] (inactive)
7,CC(=O)c1ccc2c(c1)[C@H](NC(=O)c1ccc(F)cc1)[C@@H](O)C(C)(C)O2,-14.5% (inactive)
8,c1ccc(OCc2ccc(CCCN3CCOCC3)cc2)cc1,-8.08% [at 42.5 µM] (inactive)
9,CC(C)=CCCC(C)CC=O (stereo not given),3.16% (inactive)
10,C#CCOC(=O)[C@@H](C)Oc1ccc(Oc2ncc(Cl)cc2F)cc1,0.44% (inactive)
11,Oc1ccc(Sc2ccc(O)cc2)cc1,-16% (inactive)
12,Oc1ccc(C(O)CNCCCCCCNCC(O)c2ccc(O)c(O)c2)cc1O (stereo not given),-7.36% [at 42.5 µM] (inactive)
13,CCOc1ccc(NC(=O)CC(C)=O)cc1,-0.317% (inactive)
14,CCOC(=O)CC(C)C,2.07% (inactive)
15,CC(=O)N(O)CCCCCNC(=O)CCC(=O)N(O)CCCCCNC(=O)CCC(=O)N(O)CCCCCN,-14.9% [at 42.5 µM] (inactive)
16,CN(C)CCCOc1nn(Cc2ccccc2)c2ccccc12,-7.06% [at 42.5 µM] (inactive)
17,Nc1nc(N)c(-c2ccccc2)s1,-0.235% [at 42.5 µM] (inactive)
18,CCCCOC(=O)/C=C\C(=O)OCCCC,-14% (inactive)
19,CC(CN)CCCN (stereo not given),-0.556% (inactive)
20,CN(C)CC/C=C1\c2ccccc2COc2ccccc21,15.5% [at 42.5 µM] (inactive)
